Compound activity: PubChem BioAssay, National Center for Advancing Translational Sciences (NCATS)
TSHR antagonist = blocks TSH signaling through the human TSH receptor | actives 0.2% (n = 330,000) | P16473 | AID 504810 | activity change, negative = inhibition, % at 11.5 µM | TSHR-expressing cells, TSH-stimulated cAMP HTRF, 2 h; active compounds read low;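 active means activity change below a set negative limit, meaning inhibition stronger than a set level, cut at about -70% in these data; inconclusive means activity change between two set negative limits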; further: on the % scale 0 is the no-effect control and ±100 the full control effect
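Antagonism was scored as loss of TSH-driven cAMP in TSHR cells, stimulated with 4nM TSH (EC80) for 2 hours at 37 deg C and detected by homogeneous HTRF competition immunoassay.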
PLK1 PBD inh = inhibitors of human PLK1 polo-box domain binding. P53350. Plk1 PBD binding of FITC phosphopeptide, fluorescence polarization. Potency, µM, without a hit: max response, negative = inhibition, actives largely listed as inhibitors. actives 2.8% (n = 360,000). AID 720504; further: potency means the concentration at half of the fitted maximal effect; series mostly up to about 57 µM; on the % scale 0 is the no-effect control and ±100 the full control effect; nearly all actives have a fitted effect of over 65% in size
Target sequence (P53350 whole entry, looked up, the tested form may be a part): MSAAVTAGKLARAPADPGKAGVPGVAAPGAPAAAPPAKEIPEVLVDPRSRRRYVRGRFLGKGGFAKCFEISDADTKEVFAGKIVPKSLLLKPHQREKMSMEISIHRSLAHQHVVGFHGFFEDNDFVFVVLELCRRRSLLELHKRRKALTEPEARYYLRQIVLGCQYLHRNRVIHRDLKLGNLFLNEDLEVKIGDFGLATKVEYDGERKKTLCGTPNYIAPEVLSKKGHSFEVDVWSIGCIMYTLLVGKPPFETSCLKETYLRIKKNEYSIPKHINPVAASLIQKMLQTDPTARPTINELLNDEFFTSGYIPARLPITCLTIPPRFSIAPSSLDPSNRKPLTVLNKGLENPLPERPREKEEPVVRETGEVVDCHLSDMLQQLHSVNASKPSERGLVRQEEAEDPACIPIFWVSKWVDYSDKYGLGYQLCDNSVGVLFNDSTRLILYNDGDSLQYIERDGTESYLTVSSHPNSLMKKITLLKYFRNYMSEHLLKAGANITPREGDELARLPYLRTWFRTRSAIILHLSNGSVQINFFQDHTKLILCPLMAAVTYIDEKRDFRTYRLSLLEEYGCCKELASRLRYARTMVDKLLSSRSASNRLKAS
Vif-APOBEC3F blk = blocks the Vif interaction with APOBEC3F; HeLa A3F-eYFP + Vif (tagged APOBEC3F with the HIV-1 protein that degrades it), YFP fluorescence increase; Potency, µM (top dose mostly 46.1 µM), for inactives: at the highest dose activity, negative = active; actives 0.2% (n = 390,000); further: potency means the concentration at half of the fitted maximal effect; % of control where 0% means no effect; nearly all actives have a fitted effect of over 65% in size
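HeLa cells stably expressing A3F-eYFP plus Vif, plated and incubated overnight at 37 deg C, then exposed to compounds overnight at 37 deg C. Blocked degradation read as raised yellow fluorescence (Ex 488/Em 500-530).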
VDR inhibitor = vitamin D3 receptor (human) inhibition | P11473 | VDR-SRC2-3 peptide fluorescence polarization, 2 h | Potency, µM, without a hit: max response, negative = inhibition, usual class: inhibitors | actives 0.93% (n = 400,000) | AID 504847; further: potency means the concentration at half of the fitted maximal effect; on the % scale 0 is the no-effect control and ±100 the full control effect
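Signal is fluorescence polarization, reporting how far test compounds block the interaction of VDR with the SRC2-3 coregulator peptide after a 2 h room-temperature incubation.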
Vif-APOBEC3G blk = Vif-A3G binding inhibition. Potency, µM (titrated, usually from 46.1 µM), inactives show at the highest dose activity, negative = active, usual class: inhibitors. Q9HC16. AID 602310. actives 0.076% (n = 410,000). HeLa A3G-eYFP + Vif (tagged APOBEC3G with the HIV-1 protein that degrades it), YFP fluorescence, overnight; further: potency means the concentration at half of the fitted maximal effect; on the % scale 0 is the no-effect control and ±100 the full control effect; nearly all actives have a fitted effect of over 60% in size
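HeLa cells stably expressing Vif and C-terminally eYFP-tagged A3G, seeded overnight at 37 deg C, then exposed to compound by pintool overnight at 37 deg C. Rise in yellow fluorescence (Ex 488/Em 500-530, Acumen) marks blocked Vif-driven A3G degradation.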
* marks the source's active call; other numbers are inactive results; u = inconclusive; x = no result given. Compounds with a hit are over-represented: about 3.1% of the library has one in this group of screens. Unless noted, the call rests on the fitted dose curve; in most records, active means well fitted curve in the direction sought with a large enough effect; inconclusive means small, poorly fitted or top-dose-only effect, or another doubt; inactive means no such curve, though single readings can be large; an effect the other way counts as inactive or inconclusive.

SMILES | TSHR antagonist | PLK1 PBD inh | Vif-APOBEC3F blk | VDR inhibitor | Vif-APOBEC3G blk
COc1ccc(NC(=O)c2sc3nc(C(F)(F)F)cc(C)c3c2N)cc1OC | x | x | 5.6µM* | -9% | -14%
O=S(=O)(NN1CCOCC1)c1ccc(Br)s1 | 24 | 3µM* | -10% | u | -1%
CN(Cc1ccco1)c1cc(-c2ccc3c(c2)OCO3)ncn1 | x | x | x | 22µM* | x
O=C(O)CCCCCN1C(=O)C(O)=C(C(=O)/C=C/c2ccccc2)C1c1ccccc1[N+](=O)[O-] (configuration not stated) | 3 | 34µM* | -37% | -7% | 0%
CCOC(=O)C1=C(C)N=c2sc(=Cc3cc(Cl)c(OCC(=O)O)c(OC)c3)c(=O)n2C1c1ccccc1Cl (configuration not stated) | x | 27µM* | x | x | -11%
Cc1ccc(NC(=S)NNS(=O)(=O)c2ccc3ccccc3c2)cc1Cl | 3 | 19µM* | -1% | -24% | -4%
COc1ccccc1NC(=O)c1ccc(NC(=O)CSc2n[nH]c(N)n2)cc1 | -12 | 30µM* | 1% | -18% | 1%
O=C(c1ccc([N+](=O)[O-])cc1)N1CCSC1c1ccc(Br)cc1 (configuration not stated) | 1 | 17µM* | 2% | -16% | -4%
COc1cc(/C=C2\C=Cc3ccccc32)cc(OC)c1OC | x | x | x | x | -6%
O=C(CSc1ccccn1)c1ccc(F)cc1 | 1 | 27µM* | -6% | u | -1%
Cc1ccc(Nc2nc(NCc3ccco3)nc3nccnc23)cc1Cl | x | x | x | 0% | -68%
Cn1c(CCN2CCOCC2)nc2cc(NC(=O)COc3ccccc3)ccc21 | 3 | -8% | 6% | -7% | -1%
c1cc(SSc2ccncc2)ccn1 | 2 | 1.9µM* | -15% | 32µM* | 3%
C[N+](C)(C)c1ccc(/C=C2\C=Cc3ccccc32)cc1 | x | x | x | x | 4%
CS(=O)(=O)C1=NSC2=NC(=O)/C(=C\c3ccc(OC(=O)c4ccco4)c(Br)c3)C(=N)N21 | 8 | 24µM* | u | u | -2%
COc1ccc(NC(=S)Nc2ncccc2C)c(OC)c1 | -2 | u | 1% | 7% | 11µM*
O=c1c(-c2cccc(F)c2)nc2cncnc2n1C1CC1 | x | x | x | 3% | x
CS(=O)(=O)C1=NSC2=NC(=O)/C(=C\c3ccc(OS(=O)(=O)c4ccccc4)cc3)C(=N)N21 | 3 | 30µM* | -6% | 35µM* | 1%
Cc1c(C(=O)N2CCOCC2)c(S(=O)(=O)Nc2ccc(Br)cc2F)c(C)n1C | -12 | 27µM* | -4% | u | 2%
OCC(O)C(O)C(O)C(O)C(O)CO (configuration not stated) | x | x | x | 5% | x
Cc1cnc2ccccc2c1/C=C/c1ccc(N)cc1 | x | x | x | x | -19%
COc1cc(/C=C(\C#N)c2nc3ccccc3s2)cc([N+](=O)[O-])c1O | -71* | 21µM* | 13% | -17% | 0%
CN(C)S(=O)(=O)c1ccc(C(=O)Nc2cccnc2)cc1 | -5 | -9% | 3% | 20% | 0%
CCc1ccc(CC(=S)N2CCOCC2)cc1 | 6 | -18% | 4% | -9% | 1%
CCOC(=O)C1=NOC(COc2ccccc2C=O)C1 (configuration not stated) | -7 | 27µM* | -9% | u | 1%
SMILES | TSHR antagonist | PLK1 PBD inh | Vif-APOBEC3F blk | VDR inhibitor | Vif-APOBEC3G blk
Cc1cc(OCc2ccc(C(=O)n3cccn3)o2)ccc1Cl | 10 | 24µM* | -5% | -8% | -1%
COc1ccc2c(c1OC)C(=O)N1c3ccccc3N=C(c3ccc([N+](=O)[O-])cc3)CC21 (configuration not stated) | 14 | 0% | -7% | 89µM* | -1%
CC(OC(=O)c1cccs1)C(=O)NCc1cccs1 (configuration not stated) | 14 | 0% | 1% | -4% | -2%
COC(=O)c1ccc(NC(=O)CSc2ccccc2)cc1 | -4 | 21µM* | 1% | 50µM* | -1%
O=C(C[N+]12CCCc3cccc(c31)CCC2)c1ccc2ccc3cccc4ccc1c2c34 | x | x | x | x | -29%
CSCCC(NS(=O)(=O)c1ccc2c(c1)oc(=O)n2C)C(=O)Nc1ccc(Cl)cc1 (configuration not stated) | x | x | -11% | -8% | -3%
NCCCC[C@H](NC(=O)CNC(=O)[C@@H]1CCCN1C(=O)[C@H](Cc1ccc(O)cc1)NC(=O)CN)C(=O)N[C@@H](Cc1ccccc1)C(=O)O | x | x | x | 6% | x
COc1ccc2c(c1OC)C(=O)N1N=C(c3ccc(-c4ccccc4)cc3)CC21 (configuration not stated) | -13 | -8% | 7% | -9% | 2%
Cc1ccc(NC(=S)N/N=C2\CCCCC2C)cc1 (configuration not stated) | -9 | -13% | 22µM* | -19% | u
Cc1cc(/C=C/c2ccnc3ccccc23)ccc1N | x | x | x | x | 10µM*
Cc1ccc(/C=C/C(=O)Nc2ccccc2C(N)=O)o1 | x | x | 2% | 4% | -1%
COc1ccc(CCNC(=O)c2cccc(-n3c(C)nc4cccnc43)c2)cc1OC | x | x | 2% | 14% | 1%
NCCCCCCNc1nc2c(N)ncnc2n1[C@@H]1O[C@@H]2COP(=O)(O)O[C@H]2[C@H]1O | x | x | x | 10% | x
O=C(Nc1ccc2nc(SCC(=O)N3CCCC3)sc2c1)c1cccc(Br)c1 | x | x | 4% | -6% | 1%
CC1=NOC(=O)/C1=C/c1ccc(N(C)C)cc1 | 5 | u | -17% | -12% | -1%
O=C(NCC(=O)N1CCN(C(=O)c2ccco2)CC1)c1ccc(Br)cc1 | 0 | 21µM* | -5% | -25% | -2%
COc1ccc(CNC(=O)Cc2ccc(NC(=O)N3CCSc4ncccc43)cc2)cc1 | x | x | -2% | 11% | 5%
C(=C\c1ccncc1)/c1ccncc1 | -4 | -29% | 1% | -11% | -1%
O=C(NCc1ccc(F)cc1)C1CCN(S(=O)(=O)c2ccc(N3CCCC3=O)cc2)CC1 | x | 4% | 7% | x | -2%
N=C1/C(=C/c2ccc(-c3cccc(C(=O)O)c3)o2)C(=O)N=C2SC=C(c3ccccc3)N12 | -38 | 15µM* | 7% | -21% | -1%
COc1ccc(NC(=S)Nn2cnnc2)c(OC)c1 | -3 | 21µM* | 10% | u | -4%
CCCCOc1ccc(NC(=O)CSc2ccc(C(=O)O)cn2)cc1 | x | x | -4% | 15% | 0%
COc1ccc(N=c2nc(-c3ccc(C)cc3)n(-c3ccccc3)s2)cc1 | x | x | x | -12% | -5%
Cc1ccc(CNC(=O)CCS(=O)(=O)c2ccc3c(c2)NC(=O)CO3)cc1 | -10 | 27µM* | -11% | -15% | -1%
COC(=O)/C=C1\S/C(=N/N=C/c2ccccc2)NC1=O | -25 | -16% | 7% | 0% | 0%
C#C[C@]1(O)CC[C@@H]2[C@H]3CCC4=CC(=O)CC[C@H]4[C@H]3C(=C)C[C@@]21CC | x | x | x | 0% | x
